Common to all, as to test: universal protein binding microarray (PBM); transcription factors of Arabidopsis thaliana; high values mean tight binding
For assay [1], the target named is T1, GST-ANAC092(1-176) (Arabidopsis thaliana, UniProt Q9FKA0 1-176).
T1 sequence: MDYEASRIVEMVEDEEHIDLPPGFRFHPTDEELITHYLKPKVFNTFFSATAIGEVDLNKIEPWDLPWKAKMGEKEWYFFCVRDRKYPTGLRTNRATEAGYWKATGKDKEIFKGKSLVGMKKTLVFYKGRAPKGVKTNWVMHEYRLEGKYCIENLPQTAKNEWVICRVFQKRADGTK
Particulars: protein: recombinant; tags: GST; chain copies: 2; dsDNA, one strand shown. The gist of the method: (§1)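 GST-tagged NAC-domain, full-length or DNA-binding-domain proteins were induced in cells, with zinc acetate added for zinc-finger proteins. They were purified on glutathione–Sepharose 4B and quantified by A280 or anti-GST western blot. Each was applied at 200 to 500 nM final, in duplicate, to custom all-10-mer Agilent 4 × 180K arrays made double-stranded by primer extension, with gapped and ungapped 8-mers scored. Binding is the normalised enrichment score (E-score).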

Assay [2] addresses GST-NTL6(1-168) (Arabidopsis thaliana, UniProt Q9SCK6 1-168). Particulars: protein: recombinant; tags: GST; chain copies: 2; dsDNA, one strand shown. The gist of the method:
as §1

Assay [3] has as its target T2, GST-ANAC092(1-285) full length (Arabidopsis thaliana, UniProt Q9FKA0 1-285).
T2 sequence: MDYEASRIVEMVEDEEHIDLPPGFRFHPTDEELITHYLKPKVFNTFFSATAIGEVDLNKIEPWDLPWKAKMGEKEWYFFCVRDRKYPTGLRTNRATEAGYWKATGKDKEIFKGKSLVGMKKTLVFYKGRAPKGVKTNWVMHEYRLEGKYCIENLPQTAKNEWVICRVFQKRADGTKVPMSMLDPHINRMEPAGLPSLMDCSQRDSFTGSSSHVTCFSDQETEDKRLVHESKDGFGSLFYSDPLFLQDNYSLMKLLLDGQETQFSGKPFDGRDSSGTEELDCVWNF
Particulars: protein: recombinant; tags: GST; chain copies: 2; dsDNA, one strand shown. In a few lines: as §1

In assay [4] the target is T3, GST-NTL8 NAC domain (Arabidopsis thaliana, UniProt Q9XIN7 14-156).
T3 sequence: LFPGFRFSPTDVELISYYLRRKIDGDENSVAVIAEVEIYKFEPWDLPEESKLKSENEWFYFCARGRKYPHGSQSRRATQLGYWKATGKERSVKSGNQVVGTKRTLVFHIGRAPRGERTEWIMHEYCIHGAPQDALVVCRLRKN
Particulars: protein: recombinant; tags: GST; chain copies: 2; dsDNA, one strand shown. The gist of the method: as §1

In assay [5] the target is GST-WRKY1(266-371) (Arabidopsis thaliana, UniProt Q9SI37 266-371). Particulars: protein: recombinant; tags: GST; dsDNA, one strand shown. The gist of the method:
as §1

Assay [6] has as its target T4, GST-NAP(1-166) (Arabidopsis thaliana, UniProt O49255 1-166).
T4 sequence: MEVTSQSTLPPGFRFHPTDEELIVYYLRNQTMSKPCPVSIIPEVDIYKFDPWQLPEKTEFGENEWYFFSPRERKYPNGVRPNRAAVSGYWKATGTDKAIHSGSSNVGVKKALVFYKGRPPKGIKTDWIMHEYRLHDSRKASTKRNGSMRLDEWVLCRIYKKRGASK
Particulars: protein: recombinant; tags: GST; chain copies: 2; dsDNA, one strand shown. The gist of the method: as §1

The target in assay [7] is T5, GST-ATAF1 NAC domain (Arabidopsis thaliana, UniProt Q39013 7-158).
T5 sequence: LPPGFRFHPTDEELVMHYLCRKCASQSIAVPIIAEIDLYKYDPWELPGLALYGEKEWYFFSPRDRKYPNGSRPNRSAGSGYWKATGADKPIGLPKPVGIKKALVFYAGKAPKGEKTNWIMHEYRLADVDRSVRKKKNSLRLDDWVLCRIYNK
Particulars: protein: recombinant; tags: GST; chain copies: 2; dsDNA, one strand shown. In a few lines:
as §1

Assay [8] deals with T6, GST-ANAC019 NAC domain (Arabidopsis thaliana, UniProt Q9C932 14-162).
T6 sequence: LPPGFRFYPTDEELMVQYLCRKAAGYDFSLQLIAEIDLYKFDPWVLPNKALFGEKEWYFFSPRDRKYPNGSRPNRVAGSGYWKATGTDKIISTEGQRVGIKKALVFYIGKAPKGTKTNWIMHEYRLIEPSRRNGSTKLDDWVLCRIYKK
Conditions: protein: recombinant; tags: GST; chain copies: 2; dsDNA, one strand shown. In a few lines: as §1

Assay [9] concerns the target T7, GST-NST2(1-184) (Arabidopsis thaliana, UniProt Q9M274 1-184).
T7 sequence: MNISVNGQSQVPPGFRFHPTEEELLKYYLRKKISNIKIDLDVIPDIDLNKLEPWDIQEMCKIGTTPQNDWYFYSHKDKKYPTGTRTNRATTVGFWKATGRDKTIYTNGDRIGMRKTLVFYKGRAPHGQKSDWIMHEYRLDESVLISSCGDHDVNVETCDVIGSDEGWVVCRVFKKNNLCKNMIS
Particulars: protein: recombinant; tags: GST; chain copies: 2; dsDNA, one strand shown. The gist of the method: as §1

GST-NTL6(1-168), sequence (Q9SCK6 1-168): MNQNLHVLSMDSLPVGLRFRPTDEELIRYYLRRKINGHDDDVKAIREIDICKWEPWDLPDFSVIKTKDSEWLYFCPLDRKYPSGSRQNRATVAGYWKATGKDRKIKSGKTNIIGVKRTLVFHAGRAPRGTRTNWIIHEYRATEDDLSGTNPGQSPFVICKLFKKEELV
GST-WRKY1(266-371), sequence (Q9SI37 266-371): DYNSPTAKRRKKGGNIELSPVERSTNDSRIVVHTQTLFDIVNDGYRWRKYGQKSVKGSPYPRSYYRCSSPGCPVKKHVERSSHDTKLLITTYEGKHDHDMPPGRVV

Consider AGGTAACC, for which the binding signal in assay [1] turned out to be 0.148 E-score; in [2] it was 0.105 E-score; in assay [3] it was 0.137 E-score; in [4], 0.442 E-score.
With CTGGGTCA, the results for the binding signal in [3] and in [5] were 0.0748 E-score and 0.439 E-score, respectively.
Take GGAGGAAA: the binding signal in assay [1] was determined as 0.124 E-score; in assay [2], 0.146 E-score; in assay [4] it was 0.459 E-score.
For the sequence ATGGGTCA, the binding signal in [6] worked out at 0.0537 E-score; in assay [5] it was 0.422 E-score.
The matching figures for GACCGTCA: 0.0503 E-score and 0.407 E-score.
AGGTCAAC: the binding signal was found to be 0.051 E-score in [7], 0.0726 E-score in assay [4] and 0.492 E-score in assay [5].
Consider AGGTTTCC, for which the binding signal in [2] stood at 0.052 E-score; in [8] it was 0.0846 E-score; in assay [9] it was 0.0833 E-score; in [4] it was 0.457 E-score.
As to ACGGTCAA, the binding signal in [3] turned out to be 0.0716 E-score; in [5], 0.49 E-score.
Regarding AGGGTCAA, the binding signal in assay [4] worked out at 0.0535 E-score; in assay [5] it was 0.483 E-score.
As to AAGTCGTC, the binding signal in [6] is 0.156 E-score; in assay [5], 0.419 E-score.
As for TGAGTCAA, the binding signal in assay [3] amounted to 0.0797 E-score; in assay [5], 0.48 E-score.
Turning to CCTTTCCC, the binding signal in assay [1] came to 0.088 E-score; in [2] it was 0.11 E-score; in [8], 0.0681 E-score; in assay [4] it was 0.421 E-score.
GAGGGAAA: the binding signal in assay [1] came to 0.11 E-score; in assay [2], 0.11 E-score; in assay [8], 0.154 E-score; in assay [6], 0.0766 E-score; in assay [4], 0.472 E-score.
Turning to GGGAAACC, the binding signal is 0.144 E-score in [1] and 0.443 E-score in [4].
As for AGGTTACC, the binding signal in assay [1] was 0.0662 E-score; in assay [8], 0.0729 E-score; in assay [3] it was 0.182 E-score; in assay [4] it was 0.437 E-score.
As for TACGGTCA, the binding signal in assay [6] stood at 0.0976 E-score; in assay [5], 0.442 E-score.
In the case of CGGGGTCA, the binding signal worked out at 0.107 E-score in [4] and 0.412 E-score in assay [5].
On to CGGTCAAC, for which the values for the binding signal in [6] and in [5] were 0.118 E-score and 0.495 E-score, respectively.
On to AGGGTAAC, for which the binding signal in assay [1] was found to be 0.059 E-score; in [2] it was 0.0788 E-score; in assay [3], 0.0751 E-score; in [4] it was 0.416 E-score.
Regarding CTCGGTCA, the binding signal in assay [4] came out at 0.0649 E-score; in assay [5], 0.451 E-score.
GGGGGGAA: the binding signal in [4] was 0.453 E-score.
Consider ATTGACCG, for which the binding signal in assay [3] came to 0.0505 E-score; in assay [5] it was 0.487 E-score.
Turning to CGGTCAAA, the binding signal in assay [9] worked out at 0.0603 E-score; in [4], 0.0552 E-score; in assay [5], 0.49 E-score.
With ACGGTCAG, the binding signal in assay [4] is 0.0654 E-score; in assay [5] it was 0.432 E-score.
For the sequence CGAGGTCA, the binding signal is 0.0549 E-score in assay [4] and 0.425 E-score in assay [5].
For CAATTGAC, the binding signal in [6] was 0.054 E-score; in assay [5], 0.435 E-score.

For the origin of these results see article PMC4081100, “A DNA-binding-site landscape and regulatory network analysis for NAC transcription factors in Arabidopsis thaliana”.
